# aSyn 5UTR act – Activators via SNCA 5'UTR binding, MLPCN | AID 1814 | alpha-synuclein 5'UTR reporter, activators screen | 300,000 tested, 7.1% active | activity score, % (tested at 7.5 µM), hits read low; in the data active = activity score below about -60%
# The depositor's hits bear a star. The list is a sample of the results.
SMILES,aSyn 5UTR act
c1ccc(CSc2n[nH]c(-c3ccco3)n2)cc1,-63.7*
COc1ccc(-c2cc3ccccc3oc2=O)cc1,-71.1*
O=C(COC(=O)c1ccccc1-n1cnnn1)c1ccc(Br)cc1,-94.7*
S=C(c1ccc(-c2ccc(Cl)cc2Cl)o1)N1CCCC1,-139.5*
COc1ccc(CCNC(=O)c2ccc3c(c2)OCCO3)cc1,-135.3*
CN(C)c1ccc(/C=N/N=C/c2ccccc2O)cc1,-171.1*
COc1ccc(CC(=O)Nc2ccc(-c3ccc4nnc(C)n4n3)cc2)cc1OC,-75.2*
Cc1cc(C2=NNC(=NC3CC3)SC2)c(C)n1-c1ccccc1,95.2
CS(=O)(=O)NNC(=O)Cn1nnc(-c2ccc(OCc3ccccc3Cl)cc2)n1,-106.7*
CC(C)(C)C(=O)NC(=S)NCCc1ccccc1,-92.0*
COc1cc(C(=O)Nc2ccc(N(C)C)cc2)cc(OC)c1OC,-98.9*
O=C(CSc1ccccc1)Nc1ccc(-c2nc3ccccc3[nH]2)cc1,-170.9*
Cc1ccc(C(=O)/C=C2/NC(=O)CS2)cc1,-102.8*
COc1ccc(Cn2c(-c3ccco3)nc3oc4cc(OC)ccc4c(=O)c3c2=O)cc1,-91.6*
O=C(CNC(=O)c1sc2ccccc2c1Cl)NC1CC1,-118.3*
COc1ccccc1NC(=O)c1ccc(-c2ccccc2[N+](=O)[O-])o1,-124.8*
Clc1ccc(-c2nc3cc(CN4CCCCC4)ccc3o2)cc1,-206.0*
O=C(COc1ccccc1)Nc1nnc(-c2ccc3c(c2)CCCC3)o1,-95.0*
CCOC(=O)C1CCN(C(=O)c2cc3c(ccc4ccccc43)o2)CC1,-115.2*
Cc1ccc(OCc2ccc([N+](=O)[O-])cc2)c([N+](=O)[O-])n1,-114.6*
Cc1cc(NC(=O)c2cccnc2)ccc1Br,-147.3*
CCCCN(CC)CCNC(=O)c1cc2c(=O)n(C)c3ccccc3c2s1,-67.2*
Nc1c(C(=O)Nc2ccc(Br)cc2)sc2nc(-c3ccco3)ccc12,-170.8*
Cc1ccc(NC(=O)Nc2ncccc2C)cc1,-162.9*
O=C(Nc1ccc2c(c1)OCO2)N1CCC(CO)(CC2CCCCO2)CC1 (stereo unspecified),-90.9*
SMILES,aSyn 5UTR act
COCCN(C(=O)c1ccco1)c1nnc(-c2ccc(F)cc2)s1,-91.9*
O=C1N=C(N2CCCCC2)S/C1=C\c1ccc(Br)cc1,-128.1*
Cc1cc(C)nc(NC(=O)/C=C/c2ccccc2Cl)n1,-160.5*
CC1=C(C)/C(=N\OS(=O)(=O)c2ccccc2)C=CC1=O,-79.9*
COc1cccc(NC(=O)Nc2ccc(C)c(Cl)c2)c1,-156.6*
C/C(=N\NC(=O)c1ccc(O)cc1)c1cc2ccccc2o1,-98.0*
COc1ccc(CNCCC(c2ccc(OC(C)C)cc2)c2ccccc2OC)cc1 (stereo unspecified),133.6
CC1=CC(=C2N=C(c3ccccc3)OC2=O)C=C(C)O1,-146.0*
CC(C)CC(=O)Nc1ccc(C(=O)Nc2cccc(O)c2)cc1,-150.8*
O/N=C/c1cn(-c2ccccc2)nc1-c1ccc2c(c1)OCCO2,-72.3*
O=C(Nc1nccs1)C(=O)c1c[nH]c2ccccc12,-165.4*
Cc1csc(NC(=O)c2cn3ccccc3n2)n1,81.6
O=C(Nc1ccc(N2CCOCC2)cc1)Nc1cnsn1,-114.4*
Cc1nc2cc(NC(=O)c3ccc([N+](=O)[O-])s3)ccc2s1,76.5
O=C(Nc1cccc(F)c1)N1CC=C(c2ccc(Cl)cc2)CC1,-109.8*
O=C(N/N=C/C(Cl)=C/c1ccccc1)c1ccccc1F,-191.5*
O=C(N/N=C/C(Cl)=C/c1ccccc1)c1cnccn1,-102.3*
O=C(Nc1ccc(Br)cc1)c1ccc(CSC2=NCCS2)cc1,-132.1*
Cc1ccc(NC(=O)Nc2cccs2)nc1,-168.3*
COc1ccc(-c2nnc(N(C)C(=O)C3CCOC3)s2)cc1 (stereo unspecified),-65.8*
CCCn1c(NCc2cc(OC)ccc2OC)nc2ccccc21,-97.5*
CCOC(=O)c1sc(NC(=O)c2cccnc2)nc1C,-99.7*
OCc1c(OCc2cccc(F)c2)ccc2ccccc12,-110.8*
CC(=O)N/N=C(/C)c1ccc(NC(=O)c2csc(C)c2C)cc1,-113.3*
CCc1ccc(NC(=O)c2cnc(SC)nc2C)cc1,-92.8*
SMILES,aSyn 5UTR act
CCN(CC)CCOC(=O)C(Cc1ccco1)Cc1cccc2ccccc12 (stereo unspecified),104.1
CSCc1c(C(=O)NC2CCCc3ccccc32)oc2ccccc12 (stereo unspecified),50.7
CNC(=S)Nc1cccc(C(=O)OC)c1,-90.8*
Cn1nccc1C(=O)N/N=C/c1c(O)ccc2ccccc12,91.5
O=c1[nH]c2ccccc2nc1-c1ccccc1,-73.2*
COc1ccc2c(CC(=O)Nc3ncc(C)s3)coc2c1,-133.2*
O=c1c2ccccc2oc2ccc(NCCCN3CCOCC3)cc12,-107.8*
Cc1ccc(-c2nnc(Cc3ccc(Cl)cc3)o2)cc1,-84.6*
O=C(NCC(=O)N1CCN(c2ccccc2O)CC1)c1cccs1,-62.9*
O=C(O)c1ccccc1C(=O)Nc1ccc(-c2csc(-c3ccccc3)n2)cc1,-64.3*
CCC1CCCCN1CCCNC(=O)CC1Oc2ccccc2NC1=O (stereo unspecified),-75.0*
CC1Oc2ccccc2C=C1/C=N/NC(=O)c1ccccc1 (stereo unspecified),-159.1*
CCOc1ccc2[nH]c(C(=O)N/N=C/c3ccc(OC)cc3)cc2c1,75.9
Cc1ccc(NC(=O)c2ccc(OC(=O)CCN3C(=O)c4ccccc4C3=O)cc2)cc1,-146.2*
CCc1ccc(-c2ccc(SCC(=O)NCC3CCCO3)nn2)cc1 (stereo unspecified),-94.5*
COc1ccc(NC(=O)c2ccccn2)cc1,74.5
CC1Oc2ccccc2N(CC(=O)NCc2ccccc2)C1=O (stereo unspecified),-90.6*
Cc1ccc(OCc2cc(C(=O)NC(C)Cc3cccnc3)no2)cc1C (stereo unspecified),-82.2*
O=C(/C=C\c1ccccc1OC(=O)c1ccccc1F)c1cc2ccccc2o1,-131.6*
Cc1cc(NC(=O)CSc2nc3ccccc3c(=O)n2C2CCCC2)no1,85.8
N/C(=N\c1nc2c(c(=O)[nH]1)CCC2)Nc1cccc2ccccc12,-70.9*
Cc1ccc(-c2cc(C(=O)NCCCN3CCCC3)c3ccccc3n2)cc1C,-63.0*
COC(=O)Nc1nc2ccc(Br)cc2s1,-147.6*
COc1ccc(C(=O)NCCCc2ccccc2)cc1,-149.1*
Cc1c(C(=O)Nc2ccccn2)sc2nc3n(c(=O)c12)CCC3,-86.4*
SMILES,aSyn 5UTR act
CCN1CCN(C(=O)c2ccc(-c3nc4ccccc4s3)s2)CC1,-65.7*
COc1ccc(NC(=O)Nc2ccc3nonc3c2)cc1,-150.4*
NC(N)=Nc1nc(C2COc3ccccc3O2)cs1 (stereo unspecified),-64.0*
Cc1ccccc1C(=O)O/N=C(\N)c1cccc([N+](=O)[O-])c1,-274.9*
C=C(C)Cn1cnc2c(oc3nc4c(cc32)CCCC4)c1=O,-85.0*
O=[N+]([O-])c1ccc(C2=Nc3cc(Cl)ccc3OC2)cc1,-149.2*
Nc1c(C(=O)N2CCCCC2)sc2nc3c(cc12)CCCC3,-151.0*
Nc1nc(-c2ccccc2)cc(-c2ccccc2O)n1,-122.8*
CC(=O)C1=C(C)OC(N)=C(C#N)C1c1cc2cc(C)c(C)cc2nc1Cl (stereo unspecified),-68.4*
CNc1nnc(-c2cc3cc(Cl)ccc3oc2=O)s1,-77.2*
c1ccc2c3c([nH]c2c1)-c1[nH]ncc1CC3,-116.8*
Cn1c(O)c(N=NC(=S)Nc2ccccc2F)c2cc(S(=O)(=O)N3CCOCC3)ccc21,94.9
COc1ccc2c(c1)CC/C2=N\OC(=O)c1ccccc1C,-136.4*

# Compound activity: PubChem, Broad Institute
